Source: PubChem BioAssay (several laboratories)
The entries come from a sample that favours hits as a whole.
ARNT TACC3 PPI = disruptors of human ARNT/TACC3 interaction; Q9Y6A5; inhibition, % at 9.99 µM; AlphaScreen His-ARNT PAS-B/GST-TACC3 binding, luminescence; TACC3 fragment carries E629A point mutation; hit rate 0.66% among 390,000;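 active = mean inhibition of replicates at least 50% and at least half of replicates each reaching 50%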;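 also: 0% = complete ARNT plus TACC3 wells and 100% = ARNT alone without TACC3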
ERp5 block = inhibitors of human ERp5 | ERp5 insulin aggregation, absorbance 650 nm, 90 min | inhibition, % at 9.99 µM | hit rate 0.05% among 350,000 | AID 651711;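 active = mean replicate inhibition above about 25%, with every replicate also reaching it, limit read from the data, passing the limit was not always enough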
Target sequence (Q15084 whole entry, looked up): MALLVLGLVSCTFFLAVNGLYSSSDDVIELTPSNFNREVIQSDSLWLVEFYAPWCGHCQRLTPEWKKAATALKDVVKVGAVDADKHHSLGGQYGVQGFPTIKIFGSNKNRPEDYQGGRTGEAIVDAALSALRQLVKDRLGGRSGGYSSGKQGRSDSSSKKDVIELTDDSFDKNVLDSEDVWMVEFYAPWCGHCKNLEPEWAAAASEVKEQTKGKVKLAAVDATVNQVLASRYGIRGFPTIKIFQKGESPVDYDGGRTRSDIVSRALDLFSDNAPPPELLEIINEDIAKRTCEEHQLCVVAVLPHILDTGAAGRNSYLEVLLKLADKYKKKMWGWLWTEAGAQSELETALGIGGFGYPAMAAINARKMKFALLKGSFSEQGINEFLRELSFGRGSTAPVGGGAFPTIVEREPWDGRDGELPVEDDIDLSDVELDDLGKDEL
ALR inh = inhibitors of human sulfhydryl oxidase ALR. hit rate 3.8% among 290,000. P55789. AID 485317. purified ALR, DTT oxidation, H2O2 HRP-luminol luminescence. inhibition, % (test concentration not listed);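 active = mean replicate inhibition above about 79%, with every replicate also reaching it, limit read from the data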
Target sequence (P55789 whole entry, looked up): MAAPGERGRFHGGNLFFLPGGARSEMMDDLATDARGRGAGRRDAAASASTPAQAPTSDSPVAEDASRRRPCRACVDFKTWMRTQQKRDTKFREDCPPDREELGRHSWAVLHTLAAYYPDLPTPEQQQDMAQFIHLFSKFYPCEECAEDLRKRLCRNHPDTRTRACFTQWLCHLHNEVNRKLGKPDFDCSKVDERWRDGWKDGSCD
PglD inh = inhibitors of Campylobacter jejuni PglD acetyltransferase; purified PglD enzyme, DTNB colorimetric CoA detection; inhibition, % at 12.5 µM; hit rate 0.098% among 360,000; AID 602405; in the data active = inhibition above about 16%, passing the limit was not always enough
PDI inh = PDI (human) enzyme inhibition; P07237; PDI insulin aggregation turbidity, A650, 90 min; inhibition, % at 10 µM; hit rate 0.052% among 350,000;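 active = mean inhibition across replicates of 30% or more, whatever share of single replicates reach that level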
CendR NRP1 mod = alters CendR peptide binding to human NRP-1; hit rate 0.85% among 360,000; inhibition, % at 25 µM; AID 602438; O14786; FAM-RPARPAR peptide binding to NRP-1, fluorescence polarization;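 active = inhibition or corrected inhibition above about 18%, plus a signal ratio from 0.5 to 1.5, limit read from the data, passing the limit was not always enough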
* hit, by the source's call; · = no result shown; + = active, no number.

SMILES | ARNT TACC3 PPI | ERp5 block | ALR inh | PglD inh | PDI inh | CendR NRP1 mod
N=c1sccn1CC(=O)Nc1ccc(SC(F)F)cc1 | 2 | 4 | 98* | -1 | 12 | 5
CNC(=O)NC(=O)CSc1cccc(C(F)(F)F)c1 | 0 | -2 | -1 | -8 | 7 | 38*
N#Cc1cc([N+](=O)[O-])ccc1N1CCN(c2ccccc2O)CC1 | 2 | 1 | 98* | 7 | -2 | -2
On1ccccc1=S | + | 7 | 92* | 1 | 8 | 0
CC(=O)NC[C@H]1[C@@H](c2ccc(C#CC(C)C)cc2)[C@@H](CO)N1C(=O)C1CC1 | · | -6 | · | · | · | ·
CCCCC1=CC2=CC(=O)C(C)(OC(=O)CC)C(=O)C2=CN1CC(C)C (stereo unspecified) | · | 3 | -17 | 1 | -6 | 4
NNc1ccc([N+](=O)[O-])c2[nH][nH]c(=O)c12 | · | 9 | · | -6 | -7 | 29*
Nc1ccccc1SC/C=C/CSc1ccccc1N | 0 | -1 | 99* | 1 | 1 | 13
C=CCN1C(=O)[C@]2(O[C@H](CCO)[C@@H]([Si](C)(C)c3ccc(OC)cc3)[C@@H]2C)c2cc(N3CCCCC3=O)ccc21 | -5 | 2 | · | 2 | · | ·
Cc1ccc(-c2nc(CS(=O)CC(=O)NC(C)CCc3ccccc3)c(C)o2)cc1 (stereo unspecified) | -1 | 3 | 93* | 4 | 8 | 11
O=C(c1ccccc1)N1CC(=O)N2[C@H](CO)[C@@H](c3ccc(C#CCC4CCCC4)cc3)[C@@H]2C1 | · | 2 | · | · | · | ·
CC(C)(C)c1ccc(C(=O)NC(=S)Nc2nc3c(s2)CCCC3)cc1 | · | 9 | -3 | 6 | -12 | 1
C/C(=N\NC(=O)CN1CCN(S(=O)(=O)c2ccc(C)cc2)CC1)c1ccc(O)cc1 | -2 | 1 | 99* | 3 | 4 | -2
CN(CC(=O)Nc1cccc(F)c1)C(=O)CCc1nc2sc3c(c2c(=O)[nH]1)CCCC3 | 2 | -6 | 91* | -99 | -2 | -36
Cc1ccc(Cn2c(C(C)Nc3nc(-c4ccc(Cl)c([N+](=O)[O-])c4)cs3)nc3cc(C(F)(F)F)ccc32)cc1 (stereo unspecified) | -2 | 3 | · | -1 | -4 | 35*
Cc1ccc(-c2cn3cccnc3n2)cc1 | -18 | -5 | -10 | 1 | -1 | 2
C#CCOCCOCCOCCNc1nc(N2CCN(C(=O)[C@H](CCCCN)n3cc([C@@H](N)CC(C)C)nn3)CC2)nc(N2CCN(C(=O)[C@H](Cc3cc4ccccc4[nH]3)n3cc([C@@H](N)Cc4ccc(O)cc4)nn3)CC2)n1 | 46* | · | · | 0 | 35* | -1
Cc1cc(C)c2c(=O)[nH]c(SCC(=O)c3ccc(C)c(C)c3)nc2n1 | · | -3 | 98* | · | 4 | -7
CC1CCN(S(=O)(=O)c2cccc(-c3cn4cc(Cl)ccc4n3)c2)CC1 | -4 | 2 | -18 | 1 | -2 | 8
O=C(COc1ccccc1)N/N=C/c1sc(=O)n(Cc2cccc(C(=O)O)c2)c1Cl | 3 | 7 | 96* | · | 5 | -86
CCCCNC(=O)C1c2ccccc2OCC(=O)N1Cc1ccccc1 (stereo unspecified) | · | -2 | · | · | · | -2
C=CCn1c(CSc2nnc(-c3ccccc3)n2C)n[nH]c1=S | 1 | 5 | 83* | 4 | 5 | 2
COc1ccc(CNC(=O)C[C@H]2C=C[C@@H](NC(=O)CN(C)C)[C@H](CO)O2)cc1 | 5 | 2 | · | -2 | · | ·
Cc1cnc(C(=O)OCC(=O)N2CC(C)CC(C)C2)cn1 (stereo unspecified) | 3 | 4 | -11 | 3 | 4 | 6
Cn1c2ccccc2c2c(C(=O)N3CCN(c4ccccn4)CC3)cn(C3CCCC3)c(=O)c21 | 8 | · | 0 | 3 | 3 | 38*
SMILES | ARNT TACC3 PPI | ERp5 block | ALR inh | PglD inh | PDI inh | CendR NRP1 mod
CCOC(=O)CN1C(=O)N[C@@H](c2ccccc2)[C@H](C(C)=O)[C@H]1C | -3 | 0 | -1 | -6 | 5 | 25*
COc1ccc(S(=O)(=O)N(C)C[C@H]2Oc3ccc(NS(=O)(=O)c4ccccc4)cc3C(=O)N([C@H](C)CO)C[C@H]2C)cc1 | 17 | · | · | 1 | · | ·
CN1CCN(c2nc(-c3ccccn3)nc3ccccc23)CC1 | 67* | · | -2 | 2 | 0 | 8
CN(C)c1ccc(CN(Cc2ccco2)C(=O)c2ccco2)cc1 | -9 | 5 | 99* | -3 | -6 | 6
COc1cccc(NC(=O)N2C[C@H](O)COC[C@@H]3O[C@@H](CC(=O)NC4CCC4)CC[C@H]32)c1 | -3 | 0 | · | 8 | · | ·
Cc1cccc(S(=O)(=O)N2CCCCN3[C@H](CO)[C@H](c4ccc(C#CC5CC5)cc4)[C@H]3C2)c1 | 29 | 5 | · | -1 | · | ·
COC(=O)COc1ccc(S(=O)(=O)N2CCN(c3ccc(OC)cc3)CC2)cc1 | · | 2 | 6 | · | -10 | 24*
Nc1nc(SCC(=O)c2cc3ccccc3o2)n[nH]1 | · | -5 | 98* | · | 7 | 0
Cc1cc(C)c(S(=O)(=O)/N=C2\C=C(NS(=O)(=O)c3ccccc3)C(=O)c3ccccc32)c(C)c1 | -6 | -5 | -32 | 0 | -2 | 28*
CO[C@@H]1CN(C)C(=O)c2ccc(NC(=O)C3CCOCC3)cc2OC[C@@H](C)N(C(=O)Nc2ccc(C(F)(F)F)cc2)C[C@H]1C | -2 | 5 | · | 2 | · | ·
Cc1ccc(N2CN=c3s/c(=C\c4cccnc4)c(=O)n3C2)cc1 | 2 | · | -10 | 5 | 5 | 6
C[C@@H]1CN([C@H](C)CO)C(=O)Cc2cc(NS(=O)(=O)c3ccccc3)ccc2O[C@@H]1CN(C)S(C)(=O)=O | -8 | 5 | · | 0 | · | ·
Cc1ccccc1-n1c(SCC(=O)N2CCC(C(=O)O)CC2)nnc1-c1ccncc1 | -13 | 2 | 4 | · | 7 | -2
O=C(NCc1ccccc1)C1=C[C@H](C2CCCCC2)C[C@H](OCc2ccc(CO)cc2)O1 | -2 | 2 | -10 | -3 | 4 | 18*
CC(C)C(=O)O/N=C(\N)c1ccccn1 | 4 | 7 | 6 | · | -6 | 6
COCc1cc(C)nc(OCC(=O)N/N=C/c2ccc(O)cc2O)c1C#N | 73* | 2 | · | · | -1 | -4
COCCNC(=O)C(=O)Nc1cccc(Br)c1 | -2 | -3 | · | 1 | 12 | 29*
S=c1[nH]nc(COc2ccc(Cl)cc2Cl)n1-c1ccccc1 | 0 | 18 | 84* | -8 | -4 | -6
CNC[C@H]1OCCCC[C@@H](C)Oc2ccc(NC(=O)Nc3c(C)noc3C)cc2C(=O)N([C@@H](C)CO)C[C@H]1C | 3 | -5 | · | 2 | · | ·
CN(Cc1ccc(Cl)cc1)C(CCc1ccccc1)C(=O)NC1CCCCC1 (stereo unspecified) | · | 4 | · | 1 | · | 20*
CN(C)CC(=O)N[C@H]1CC[C@@H](CC(=O)NCc2ccc(Cl)cc2)O[C@@H]1CO | -21 | -5 | · | 0 | · | ·
CCC1C/C(=C/c2ccco2)C(=O)/C(=C/c2ccco2)C1 (stereo unspecified) | · | · | 97* | · | · | ·
Cc1onc(-c2ccccc2Cl)c1C(=O)N1CCN=C1SCc1cccnc1 | 4 | · | 99* | -7 | 2 | -2
COc1ccc2[nH]cc(C(O)CN3CCN(c4ccccc4F)CC3)c2c1 (stereo unspecified) | 1 | 1 | -3 | 1 | 8 | -7
